About 83,000 compounds went through this panel and 20% of them were active in at least one assay; those are over-represented in the sample as a whole.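 How to read the values: 0–100, growth inhibition (40 = 60% inhibited); 0, no net growth; -100 to 0, cell death (-40 = 40% of starting cells died; -100 = all dead).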 Unmarked numbers belong to inactive results. Calls of active or inactive are those of the source. Rule for the calls: active = growth percent below 10; inactive = the rest.

Holding throughout (assay): NCI-60 one-dose screen, 48 h (100 = growth as untreated, 0 = no growth, -100 = all killed)
What all share (settings): 10 µM

For test [1], the system named is K-562 leukemia.
The test system of test [2] is MALME-3M melanoma.
For test [3], the system named is MDA-MB-231 breast.
Test [4] deals with RXF 393 renal.
The subject of test [5] is SF-268 CNS.
The subject of test [6] is SF-295 CNS.
Test [7] relates to SF-539 CNS.
Test [8] has as its system UACC-257 melanoma.
Test [9] has as its system M14 melanoma.
Test [10] deals with HCT-15 colon.

Consider `COc1ccc(OC)c(/C=C/c2nc(SCc3ccccc3)n(-c3ccc(Cl)cc3)n2)c1`, for which the growth in test [1] is 18.2%; in test [2] it was 34.9%; in test [3], 67.1%; in test [4] it was 82.8%; in [5], 57.7%; in test [6] it was -15.4% (active). The growth is 44.2% in test [7], 74% in test [8], 14.1% in test [9] and 34% in test [10].
Take `C#Cc1ccc(-n2c(/C=C/c3ccc(C(F)(F)F)cc3)nc3ncccc3c2=O)cc1`: the growth is 4.03% (active) in test [1]; 39.1% in test [2]; 56.9% in [3]; -10.4% (active) in [4]; 31.4% in test [5]; 32.6% in test [6]. Further, the growth was 45.2% in [7], 29% in test [8], 10.7% in test [9] and 22.3% in [10].
As for `CC1(C)CCC(=NNC(N)=S)CC1`, the growth in [1] was 94.6%; in test [2] it was 107%; in test [3], 116%; in [4], 115%; in test [5], 103%; in test [6], 88.2%. Also, the growth was 98.1% in [7], 102% in test [8], 113% in test [9] and 98.8% in [10].
Take `O=[N+]([O-])c1ccc(N/N=C/c2cccc3ccccc23)nc1`: the growth in test [1] was 85.4%; in [2], 168%; in test [3], 101%; in test [4] it was 112%; in test [5] it was 121%; in [6], 126%. The growth in test [7] was 102%; in test [8], 102%; in [9], 104%; in test [10], 91.1%.
As to `O=C(Nc1ccc(Cl)c([N+](=O)[O-])c1)Nc1nc2ccccc2s1`, the growth in test [1] is 74.9%; in test [2] it was 67.6%; in test [3], 86.2%; in test [4] it was 113%; in test [5] it was 106%; in test [6], 71%. In addition, the growth in test [7] is 83.6%; in test [8], 91.8%; in test [10], 92.3%.
For `Cc1[nH]nc2c1C(c1cnn(C)c1)C(C#N)=C(N)O2` (stereo not drawn), the growth in test [1] is 93.6%; in [2] it was 95.8%; in test [3] it was 117%; in [4] it was 106%; in test [5] it was 105%; in test [6], 105%. In addition, the growth in [7] was 99.3%; in test [8], 98.3%; in test [9] it was 100%; in test [10] it was 99.6%.
Turning to `CSc1nn(-c2ccccc2)c2ncnc(Oc3ccc(C)cc3)c12`, the growth in test [1] is 88.9%; in [2] it was 91.6%; in test [3], 66.9%; in [4], 68.9%; in test [5], 90.7%; in test [6], 93.1%. The values for the growth in [7], in test [8] and in test [10] were 94.5%, 93% and 93.5%, respectively.
Regarding `O=C(c1ccc(Cl)cc1Cl)N1CCOCC1`, the growth in test [1] is 89.1%; in [2], 112%; in [3], 98.5%; in [4], 116%; in test [5], 98.1%; in test [6], 140%. Besides, the growth was 96.9% in test [7], 96.6% in test [8] and 112% in [10].
Regarding `COc1cc(/C=N/NC(=O)c2ccccc2Nc2cccc(C(F)(F)F)c2)cc(OC)c1OC`, the growth in test [1] is 12.3%; in test [2] it was 11.5%; in test [3], 28.5%; in test [4], 4.73% (active); in [5], 20.4%; in test [6], -14.8% (active). Besides, the growth in test [7] was -0.572% (active); in [8], 49.6%; in [10], 7.05% (active).
As to `FC(F)(F)c1ccc(-c2cnc(-n3cc(COCCN4CCCCC4)nn3)nc2NC2CCCCCC2)cc1`, the growth in test [1] was -48.4% (active); in test [2] it was -86.3% (active); in test [3], 11.1%; in [4] it was -3.46% (active); in test [5], 33.2%; in test [6] it was -56.8% (active). The growth in test [7] is -66.8% (active); in [8], -89.7% (active); in [9], -87.6% (active); in test [10], 3.73% (active).
Consider `C#Cc1ccc(-n2c(/C=C/c3ccc4ccccc4n3)nc3ncccc3c2=O)cc1`, for which the growth in test [1] was 3.17% (active); in [2], -62.9% (active); in test [3], -41.2% (active); in test [4], -82.5% (active); in test [5], -49.5% (active); in test [6] it was -58.3% (active). Moreover, the growth in test [7] was -17.6% (active); in test [8], -72.9% (active); in test [10], -18.8% (active).
For `COc1cc(-c2nn3c(/C=C4/C(=O)Nc5ccccc54)c(-c4ccc(C)cc4)nc3s2)cc(OC)c1OC`, the growth in test [1] was 55.7%; in test [2], -23.8% (active); in [3], 50.6%; in test [4], 63.7%; in [5], 15.9%; in test [6] it was 74.1%. For the same molecule, the growth in test [7] is 81.8%; in test [8], 34.4%; in test [10] it was 58.9%.
In the case of `Cc1cc(C)c(NC(=O)c2sc3nc4c(cc3c2N)C(=O)CCC4)c(C)c1`, the growth in test [1] was 19.8%; in test [2], 42.1%; in test [3], 35.7%; in test [4], -6.66% (active); in [5], 38.6%; in [6], -11.3% (active). In addition, the growth was -6.5% (active) in test [7], 48.7% in test [8], 16.4% in test [9] and 31.8% in test [10].
Take `NC(=S)N=Nc1c(O)c2ccccc2c2ccccc12`: the growth is 42.2% in test [1]; 60.5% in [2]; 76.7% in test [3]; 99.4% in test [4]; 56.7% in [5]; 82.7% in test [6]. Besides, the growth is 16.1% in test [7], -61.3% (active) in test [8] and 23.3% in [10].

Source of the values: PubChem BioAssay (NCI).
